Screening results from PubChem.
Compounds with a hit are over-represented: about 0.95% of the library has one in this group of screens.
Giardia FBPA inh: blocks Giardia fructose-bisphosphate aldolase activity; purified Giardia FBPA; 290,000 tested, 0.71% active; Potency, µM (series often up to 59.6 µM), inactives show at the highest dose activity, negative = inhibition, hits mostly inhibitors; also: nearly all actives have a fitted effect of over 55% in size
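Giardia FBPA (40 nM reagent) was preincubated 10 min at RT with compound (up to 57.5 uM final), then substrate plus GAPDH/TPI/NAD/arsenate coupling system with diaphorase/resazurin was added; resorufin fluorescence (525/598 nm) was read after 20 min.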
RE007 growth inh: less growth of the S. pombe RE007 Vpr strain. S. pombe RE007 Vpr strain, BacTiter-Glo ATP luminescence, 24 h. Potency, µM (doses to about 92.2 µM), for the others: at the top dose activity change, negative = less growth, usual class: inhibitors. 360,000 tested, 0.21% active; active = well fitted falling curve with a large enough effect; inconclusive = small, poorly fitted or top-dose-only effect; inactive = no such curve, though single readings can be large or run the other way; also: nearly all actives have a fitted effect of over 50% in size
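Fission yeast RE007 carrying one integrated HIV-1 vpr copy, seeded at OD 0.01 in PMG+AL medium with 23 nL pinned compound. Grown 24 h at 30 degrees; viability read by BacTiter-Glo luminescence after 5 min.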
LmPK inhibitor: inhibitors of Leishmania mexicana pyruvate kinase; purified LmPK, Kinase-Glo ATP luminescence, 1 h; Potency, µM (titrated, usually from 57.5 µM), for inactives: top-dose activity change, negative = inhibition, most hits filed as inhibitors; 290,000 tested, 0.37% active
Target sequence (Q27686 whole entry, looked up): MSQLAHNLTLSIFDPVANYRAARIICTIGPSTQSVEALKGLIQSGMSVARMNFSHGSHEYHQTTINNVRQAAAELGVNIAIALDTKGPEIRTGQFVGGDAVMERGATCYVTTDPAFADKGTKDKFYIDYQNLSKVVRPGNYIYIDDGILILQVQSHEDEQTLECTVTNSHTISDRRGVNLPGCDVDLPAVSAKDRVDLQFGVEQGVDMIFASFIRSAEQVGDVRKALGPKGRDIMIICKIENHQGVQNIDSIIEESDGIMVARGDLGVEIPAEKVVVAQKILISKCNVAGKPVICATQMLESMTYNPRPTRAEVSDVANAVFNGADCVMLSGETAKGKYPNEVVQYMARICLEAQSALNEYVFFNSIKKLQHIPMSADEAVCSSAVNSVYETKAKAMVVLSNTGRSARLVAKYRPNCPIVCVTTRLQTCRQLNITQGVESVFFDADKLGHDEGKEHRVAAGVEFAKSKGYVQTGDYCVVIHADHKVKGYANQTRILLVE
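Pyruvate kinase activity monitored as ATP production (luciferase luminescence). Conditions: 0.1 nM enzyme, 0.5 mM PEP, 0.1 mM ADP, 1 h, RT; normalized against uninhibited and no-enzyme wells.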
TbPYK inhibitor: T. brucei pyruvate kinase inhibition; Q57TT1; TbPYK enzyme, Kinase-Glo Plus ATP luminescence, 45 min; Potency, µM (highest dose often 76.8 µM), for the others: at the top dose activity, negative = inhibition, most hits filed as inhibitors; 410,000 tested, 0.12% active; AID 624173; also: nearly all actives have a fitted effect of over 50% in size
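Glycolytic pyruvate kinase of T. brucei was incubated with substrate, test compound and 130 uM ADP for 45 minutes at room temperature. Luminescent Kinase-Glo Plus signal was measured after 10 minutes.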
The depositor's hits bear a star; [ ] = another dose, or the depositor's remark. Unless noted, calls follow the shape of the dose curve; as a rule, active = well fitted curve in the direction sought with a large enough effect; inconclusive = small, poorly fitted or top-dose-only effect, or another doubt; inactive = no such curve, though single readings can be large; an effect the other way counts as inactive or inconclusive. % is scaled to controls: 0 for no effect and ±100 for the full control effect; potency is read from the fitted curve at half-maximal effect.

Results for Cc1nc(N=Nc2cc(S(=O)(=O)O)c3cc([N+](=O)[O-])cc(S(=O)(=O)O)c3c2)c(COP(=O)(O)O)c(C=O)c1O ?
Giardia FBPA inh: 18%

How did CCOc1ccc(N2C(=O)CC(N3CCC(O)(c4ccc(Br)cc4)CC3)C2=O)cc1 (stereo unspecified) do in these assays?
Giardia FBPA inh: 0%; RE007 growth inh: 35µM*; LmPK inhibitor: 5%; TbPYK inhibitor: 2%

Results for CCC1(O)CC2CN(CCc3c([nH]c4ccccc34)[C@@](C(=O)OC)(c3cc4c(cc3OC)N(C=O)C3[C@]45CCN4CC=C[C@@](CC)([C@@H](OC(C)=O)[C@]3(O)C(=O)OC)[C@H]45)C2)C1 (stereo partly specified) ?
Giardia FBPA inh: 2%

What do the screens show for `CC(C)=NOC[C@@H](C)[C@H](OCc1ccccc1)C(C)C`?
Giardia FBPA inh: -1%[12.9 µM]

What do the screens show for `O=C(O)c1cccc2[nH]c(C(F)(F)F)nc12`?
Giardia FBPA inh: -25%; RE007 growth inh: -4%; LmPK inhibitor: -4%; TbPYK inhibitor: -12%

What do the screens show for `COc1ccc(S(=O)(=O)NCC(c2ccco2)S(=O)(=O)c2ccc(C)cc2)cc1C` (stereo unspecified)?
TbPYK inhibitor: 2%

What do the screens show for `COCc1cc(O)c(O)c(O)c1-c1c(COC)cc(O)c(O)c1O`?
Giardia FBPA inh: 4µM*

What do the screens show for `CC1=C/C(=C(/c2cc(C)c(O)c(Br)c2)c2ccccc2S(=O)(=O)O)C=C(Br)C1=O`?
Giardia FBPA inh: -22%; RE007 growth inh: inconclusive; LmPK inhibitor: 20µM*; TbPYK inhibitor: inconclusive

Results for C[n+]1c2ccccc2nc2ccc(NCCO)cc21 ?
Giardia FBPA inh: inconclusive; RE007 growth inh: 3.5µM*; LmPK inhibitor: -2%; TbPYK inhibitor: inconclusive

What do the screens show for `Cc1cccc(/C(N)=N/OC(=O)c2cccnc2)c1`?
Giardia FBPA inh: 1%; RE007 growth inh: -15%; LmPK inhibitor: 22µM*; TbPYK inhibitor: 2%

Results for O=C(O)c1ccc(N2C(=O)CC(N3CCC(c4nc5ccccc5[nH]4)CC3)C2=O)cc1 (stereo unspecified) ?
Giardia FBPA inh: inconclusive; RE007 growth inh: 0%; LmPK inhibitor: 0%; TbPYK inhibitor: -12%

Results for C[C@@H]1CN([C@H](C)CO)C(=O)CCCn2nncc2CO[C@H]1CN(C)S(=O)(=O)c1cccs1 ?
RE007 growth inh: -2%; TbPYK inhibitor: 6%

How did O=C(CSc1nc2[nH]ncc2c(=O)n1-c1ccccc1Br)NCc1ccccc1Cl do in these assays?
Giardia FBPA inh: -13%; RE007 growth inh: -1%; LmPK inhibitor: 1%; TbPYK inhibitor: -5%

Results for Cc1c(O)ccc2c(CN3CCN(Cc4ccccc4)CC3)cc(=O)oc12 ?
Giardia FBPA inh: -6%; RE007 growth inh: -10%; LmPK inhibitor: 3%; TbPYK inhibitor: -15%

Results for C=CCSc1nnc2c(n1)OC=Nc1ccccc1-2 ?
Giardia FBPA inh: -16%; RE007 growth inh: inconclusive; LmPK inhibitor: 25µM*; TbPYK inhibitor: -3%

What do the screens show for `Cc1nc(/C(N)=N/OC(=O)c2ccccc2Cl)c(C(F)(F)F)o1`?
Giardia FBPA inh: 0%; RE007 growth inh: -8%; LmPK inhibitor: 13µM*; TbPYK inhibitor: -21%

Results for COc1cc(C(=O)NCCC(=O)N2CCCCC2)cc(OC)c1OC ?
Giardia FBPA inh: 2%; RE007 growth inh: -2%; LmPK inhibitor: 2%; TbPYK inhibitor: 2%

How did Cc1cc(O)c(Sc2ncn[nH]2)cc1NS(=O)(=O)c1ccc(Cl)cc1 do in these assays?
RE007 growth inh: 2%; TbPYK inhibitor: 11%

Results for COC(=O)c1ccc(N2C(=O)CC(N3CCOCC3)C2=O)cc1 (stereo unspecified) ?
Giardia FBPA inh: -2%; RE007 growth inh: 28µM*; LmPK inhibitor: 1%; TbPYK inhibitor: 7%

Results for Cc1c(N)c(C(C)(C)C)cc(C(C)(C)C)c1[N+](=O)[O-] ?
Giardia FBPA inh: -8%; RE007 growth inh: 32µM*; LmPK inhibitor: -3%; TbPYK inhibitor: 0%

What do the screens show for `O=C1CSC(=S)N1/N=C/c1ccc(O)c(O)c1O`?
Giardia FBPA inh: 7.9µM*; RE007 growth inh: -16%; LmPK inhibitor: -21%; TbPYK inhibitor: inconclusive

What do the screens show for `CC12CN3CC(C)(CN(C1)C3c1ccc3ccccc3c1O)C2=O` (stereo unspecified)?
Giardia FBPA inh: 13µM*; RE007 growth inh: -11%; LmPK inhibitor: 8%; TbPYK inhibitor: -2%

What do the screens show for `COc1cc(OC)cc(C(=O)O/N=C(\N)c2cccc(C)c2)c1`?
Giardia FBPA inh: 12%; RE007 growth inh: -16%; LmPK inhibitor: 1%; TbPYK inhibitor: 4%

Results for CCOC(=O)c1oc2c(C)c(O)ccc2c(=O)c1-c1nncn1-c1ccccc1 ?
Giardia FBPA inh: -5%; RE007 growth inh: 2%; LmPK inhibitor: 0%; TbPYK inhibitor: 2%

Results for Cc1ccc(S(=O)(=O)NCC23C=CC(O2)C2C(=O)N(c4ccccc4)C(=O)C23)cc1 (stereo unspecified) ?
Giardia FBPA inh: 0%; RE007 growth inh: 8.9µM*; LmPK inhibitor: 10%; TbPYK inhibitor: -17%

Results for Cc1occc1C(=O)N/N=C/c1ccccc1[N+](=O)[O-] ?
Giardia FBPA inh: -13%; RE007 growth inh: 24%; LmPK inhibitor: 14µM*; TbPYK inhibitor: -11%

How did Cc1[nH]c2ccc(O)cc2c1CCN do in these assays?
Giardia FBPA inh: 3.5µM*; RE007 growth inh: 8%[18.4 µM]; TbPYK inhibitor: -4%

How did Cn1c(=O)c2c(-c3ccccc3)n(-c3cc(Cl)c([N+](=O)[O-])cc3O)cc2n(C)c1=O do in these assays?
RE007 growth inh: -28%; TbPYK inhibitor: 1%

What do the screens show for `CCC(/C=C1\Sc2ccc(OC)cc2N1CCO)=C\c1sc2ccc(OC)cc2[n+]1CCO`?
Giardia FBPA inh: inconclusive; RE007 growth inh: inconclusive; LmPK inhibitor: 14µM*; TbPYK inhibitor: inconclusive
